# Measured values taken from PubChem BioAssay AID651598 (Sanford-Burnham Center for Chemical Genomics, 2012).
# Values joined by “and” are separate entries in the source; they are usually repeats but may differ in a detail not shown here. Equal values may be shown once.
# Target: Apelin receptor (Homo sapiens) (UniProt P35414)
# Test: apelin receptor (APJ) antagonists, SAR follow-up, counter-screen for CXCR6 antagonist project, cell-based, beta-arrestin, DiscoveRx, panel, CHO-K1 (AID 651598)
# Conditions: CHO-K1 PathHunter beta-arrestin luminescence, antagonist mode; run 1, at 80 µM (top of the series)
# Chain of Apelin receptor (Homo sapiens) (P35414 whole entry, looked up): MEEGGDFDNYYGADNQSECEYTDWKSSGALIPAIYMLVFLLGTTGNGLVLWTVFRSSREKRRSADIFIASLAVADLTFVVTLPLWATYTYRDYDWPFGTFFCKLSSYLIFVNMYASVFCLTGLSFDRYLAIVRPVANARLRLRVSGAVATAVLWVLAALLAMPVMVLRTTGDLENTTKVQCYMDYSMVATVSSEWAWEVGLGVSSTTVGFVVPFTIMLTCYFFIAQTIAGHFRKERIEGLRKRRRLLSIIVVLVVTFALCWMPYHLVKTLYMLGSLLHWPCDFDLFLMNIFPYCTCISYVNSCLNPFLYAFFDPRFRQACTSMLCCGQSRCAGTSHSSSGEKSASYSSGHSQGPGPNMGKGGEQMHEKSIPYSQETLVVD
row,Compound,inhibition
1,COc1cc(C(=O)NC2CC3CCC(C2)N3CC(=O)Nc2ccccc2)cc(OC)c1OC (stereo not drawn),15.6% and 6.78%
2,COc1cc(C(=O)NC2CCN(CC(=O)Nc3ccccc3)CC2)cc(OC)c1OC,-17.6%
3,COc1cc(C(=O)NC2CC3CCCC(C2)N3CC(=O)Nc2ccccc2)cc(OC)c1OC (stereo not drawn),-17.1% and -7.52% and 20.1%
